This is part of a sample that, as a whole, favours compounds with a hit. Of some 79,000 tested, about 15% had one in any assay. Rule as the data show it: active = growth inhibition above about 70%; inactive = the rest. Where a SMILES comes first, the peptide text is derived from it. [ ]: non-standard residue; d: D form. The star is where a group is joined. ξ: configuration not given here. Cbz = O=C(OCc1ccccc1)*; ξNva = CCCC(N)C(=O)O
Tests used:
[1] = NCI Yeast Anticancer Drug Screen. Data for the rad50 strain (AID 155);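 also: 0% = growth of vehicle-only cultures of the same strain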; details: S. cerevisiae rad50 strain growth inhibition; at 50.0 µM; active compounds read high
Procedure, shortened: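 Cells are treated with compound, grown, and their growth is then scored against vehicle-only cultures of the same repair-deficient yeast strain.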

[2] = NCI Yeast Anticancer Drug Screen. Data for the mec2-1 strain (AID 157); details: S. cerevisiae mec2-1 strain, at 50.0 µM, active compounds read high
Procedure, shortened: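 Using mec2-1 yeast: add compound, measure growth, express inhibition versus vehicle-treated cultures.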

[3] = NCI Yeast Anticancer Drug Screen. Data for the sgs1 mgt1 strain (AID 161);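 also: 0% = growth of cultures given vehicle only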; details: S. cerevisiae sgs1 mgt1 strain, at 50.0 µM, active compounds read high
Procedure, shortened: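 Yeast cells carrying a defined DNA-repair defect were exposed to test compounds. Growth inhibition was measured relative to vehicle-treated controls.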

[4] = NCI Yeast Anticancer Drug Screen. Data for the cln2 rad14 strain (AID 165);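 also: 0% = growth equal to vehicle treated cultures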; details: S. cerevisiae cln2 rad14 strain, at 50.0 µM, active compounds read high
Procedure, shortened: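 Yeast strain cln2 rad14, bearing defects in cell cycle control and DNA repair, serves as the test system; values reflect growth inhibition compared with vehicle.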

[5] = NCI Yeast Anticancer Drug Screen. Data for the bub3 strain (AID 167); details: S. cerevisiae bub3 mutant strain, at 50.0 µM, active compounds read high
Procedure, shortened: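 Part of a panel of yeast mutants defective in DNA damage repair or cell cycle regulation. Each strain is grown with compound, and inhibition is calculated relative to solvent-treated cultures.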

[6] = NCI Yeast Anticancer Drug Screen. Data for the mlh1 rad18 strain (AID 175); details: S. cerevisiae mlh1 rad18 strain growth inhibition; at 50.0 µM; active compounds read high
Procedure, shortened: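 Steps: expose repair-defective yeast to compound; measure growth; express inhibition against vehicle-treated controls.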

Measured: growth inhibition

N#CCCN(CCC#N)c1ccc(CC2C(=O)N(c3cccc(S(=O)(=O)O)c3)N=C2C(=O)O)cc1 (stereo unspecified)
inactive: [1] -19.4% | [2] -26.8% | [3] -23.1% | [4] 6.65% | [5] -15.9% | [6] -32.1%

O=C1C2CCC(C2)C1CN1CCOCC1 (stereo unspecified)
inactive: [1] -10.7% | [2] 3.25% | [3] -1.25% | [4] 0.5% | [5] -7.35% | [6] -7.35%

O=C(O)C/C=C/CC(=O)O
inactive: [1] -2.25% | [2] -13.5% | [3] -2.7% | [4] 4.45% | [5] 15.4% | [6] -3.15%

c1cc(C2CCCCC2)ccc1C1CCCCC1
inactive: [1] -7.4% | [2] -19.1% | [3] -20.6% | [4] -58.1% | [5] -16.1% | [6] -3.9%

N#Cc1ccc(OC(=O)Nc2cccc(Cl)c2Cl)cc1
inactive: [1] -3.7% | [2] -25.4% | [3] 2.95% | [4] 15.7% | [5] 0.55% | [6] -9.45%

CCCC(=O)OCCCCC1CCCO1 (stereo unspecified)
inactive: [1] 13.2% | [2] 3.6% | [3] 8.75% | [4] 14% | [5] 5.45% | [6] 11.6%

CCCCCCCCCCCCCCCCCCOCCOCCOCCOCCO
inactive: [1] -21.7% | [2] -10.3% | [3] -23.5% | [4] -43.5% | [5] -3.25% | [6] -19.5%

CCCCCCCCCCCCCCCC(=O)NCNC(=O)CCCCCCCCCCCCCCC
inactive: [1] -2.15% | [2] -9.75% | [3] -20.4% | [4] -6.55% | [5] 2.65% | [6] -14.2%

O=C(O)CSc1n[nH]c(-c2ccc(O)cc2)n1
inactive: [1] -18.3% | [2] -7.25% | [3] -7.5% | [4] 18.6% | [5] 4.95% | [6] 37.2%

COC(=O)C1(Cc2ccccc2)Cc2ccccc2C1
inactive: [1] 24.7% | [2] 36.1% | [3] 36.4% | [4] 20.2% | [5] 55.4% | [6] 12.2%

COc1ccc(C(=O)CCC(=O)O)c(C)c1
inactive: [1] 7.45% | [2] 13.1% | [3] -0.85% | [4] 1.55% | [5] 19.6% | [6] 5.25%

FC(F)Cc1ccccc1
inactive: [1] 3.55% | [2] -0.75% | [3] 11.1% | [4] -7.15% | [5] -1.5% | [6] -6.6%

CS(=O)(=O)c1ccc2c(c1)-c1ccc([N+](=O)[O-])cc1C2=O
inactive: [1] 12.7% | [2] 8.8% | [3] 6.3% | [4] 1.65% | [5] -4% | [6] -0.9%

O=S1(=O)OCCOS(=O)(=O)C1(F)Br
inactive: [1] -38.4% | [2] -4.7% | [3] -19.6% | [4] -8% | [5] -20.6% | [6] -29.8%

COc1ccc(OC)c(N=Nc2cc(OC)ccc2OC)c1
inactive: [1] -13.6% | [2] -7.8% | [3] 1.1% | [4] -13.8% | [5] 3.3% | [6] -11.9%

COc1cc2c(cc1OC)C(=O)/C(=C/c1ccc(N(C)C)cc1)CC2
inactive: [1] -39.5% | [2] -58% | [3] -28.9% | [4] -63.7% | [5] -7.2% | [6] -39.8%

NC(=Nc1ccc(S(=O)(=O)Nc2cnccn2)cc1)/N=C(/N)Nc1ccc(Br)cc1
inactive: [1] 4.2% | [2] 3.9% | [3] 15.7% | [4] -4.65% | [5] -5.65% | [6] 27.1%

Oc1cc2c(cc1O)-c1[nH]ncc1CC2
inactive: [1] 24.5% | [2] 0.25% | [3] 3.35% | [4] -17.4% | [5] 4.55% | [6] -4.55%

OCC1OC(O)CC1O (stereo unspecified)
inactive: [1] -15.2% | [2] -10.5% | [3] -3.9% | [4] 9.05% | [5] -5.75% | [6] -0.05%

OC(CCNC12CC3CC(CC(C3)C1)C2)c1ccccc1 (stereo unspecified)
inactive: [1] 29.8% | [2] 22.4% | [3] 59.2% | [4] 50.5% | [5] 33.4% | [6] 53.6%

O=S(=O)(OCCCCCCCCCCOS(=O)(=O)c1ccc(Cl)cc1)c1ccc(Cl)cc1
inactive: [1] -7.6% | [2] -3.6% | [3] -3.6% | [4] 8.6% | [5] -5.3% | [6] -4.55%

CCOC(=O)C(=CC(CC)CC)C(=O)OCC
inactive: [1] 8.7% | [2] -18.4% | [3] -10.2% | [4] -4.1% | [5] -16.2% | [6] -0.85%

COc1ccc(N=C2C(=Nc3ccc(OC)cc3)N(c3ccc(OC)cc3)C(=S)N2C)cc1
inactive: [1] 19% | [2] -7.1% | [3] -39% | [4] -12% | [5] -7.65% | [6] 13.5%

N/C(=N\O)c1c(Br)n(C2OC(CO)C(O)C2O)c2ncnc(N)c12 (stereo unspecified)
inactive: [1] 12.1% | [2] 11.7% | [3] 4.7% | [4] 10.8% | [5] -2.05% | [6] 1.75%

CCOC(=O)C(NC(=O)CC(C)C)(N1CCN(c2cc3c(cc2F)c(=O)c(C(=O)O)cn3C2CC2)CC1)C(F)(F)F (stereo unspecified)
inactive: [1] -5.8% | [2] -26.3% | [3] -0.2% | [4] 12.5% | [5] -24.9% | [6] -17.9%

CCc1nnnn1-c1ccc(Br)cc1
inactive: [1] 8.8% | [2] 38.5% | [3] 13.7% | [4] 9.8% | [5] 40.2% | [6] 18.5%

O=C1CSC(c2ccc(C(F)(F)F)cc2)N1c1nncs1 (stereo unspecified)
inactive: [1] -1.2% | [2] -3.5% | [3] 29% | [4] -1.45% | [5] 12.6% | [6] 24.2%

Nc1[nH]c(=S)[nH]c(=O)c1NS(=O)(=O)c1ccccc1
inactive: [1] 3.65% | [2] -1.6% | [3] 12.6% | [4] -4.85% | [5] -10.2% | [6] 18.4%

CCCC(NC(=O)CNC(=O)OCc1ccccc1)C(=O)O (stereo not drawn) (Cbz-Gly-[ξNva]-OH)
inactive: [1] 31.6% | [2] 7% | [3] 2.35% | [4] 19.9% | [5] 5.45% | [6] 3.95%

CC(C)CCCC(C)C1CCC2(C)C3=C(CCC12C)C1(C)Cc2nonc2C(C)(C)C1CC3 (stereo unspecified)
inactive: [1] 20.9% | [2] 3.35% | [3] 3.3% | [4] 14.9% | [5] 0.55% | [6] 11.3%

O=NNc1ccc(SSc2ccc(NN=O)cc2)cc1
inactive: [1] 39.8% | [2] 9.5% | [3] 22.9% | [4] 44.9% | [5] 8.05% | [6] 31.1%

CC12CCC3c4ccc(OC(=O)c5ccc([N+](=O)[O-])cc5)cc4CCC3C1CCC2=O (stereo unspecified)
inactive: [1] 13.8% | [2] -6.95% | [3] -6.45% | [4] 5.75% | [5] -0.65% | [6] -1.75%

c1ccc(-c2coc(-c3ccccc3)n2)cc1
inactive: [1] 1.15% | [2] 8.65% | [3] 3.25% | [4] -2% | [5] -5.15% | [6] -10.2%

CC(=O)NC1C(OCC(=O)NCCNc2ccc([N+](=O)[O-])c3[nH]c4ccccc4c(=O)c23)C(O)C(CO)OC1(C)OCc1ccccc1 (stereo unspecified)
inactive: [1] -3.9% | [2] -39.9% | [3] -25.6% | [4] 8.65% | [5] -18.4% | [6] -3.4%

Nc1nc(SCc2ccccc2)c2ncn(C3CC(O)C(CO)O3)c2n1 (stereo unspecified)
inactive: [1] 0.05% | [2] -1.2% | [3] 3.1% | [4] -99.5% | [5] -1.45% | [6] -6.15%

Clc1ccccc1CSc1cc(SCc2ccccc2Cl)nc(SCc2ccccc2Cl)n1
inactive: [1] -8% | [2] -2.75% | [3] -2.25% | [4] 23.3% | [5] -7.3% | [6] 22%

CCOC1OC(C(O)CO)C(O)C1O (stereo unspecified)
inactive: [1] -16.9% | [2] -18.8% | [3] 5.25% | [4] -39.9% | [5] -18% | [6] -17%

O=C1CC2COc3ccccc3C2=NN1c1ccccc1 (stereo unspecified)
inactive: [1] 13.6% | [2] 4.3% | [3] 4.7% | [4] 1.35% | [5] -4.15% | [6] 10.2%

COC(=O)c1cc2c(cc1CC1Cc3cc4c(cc3C1=O)CCC4)CCC2 (stereo unspecified)
inactive: [1] -16.1% | [2] -42.3% | [3] -10.4% | [4] 9.3% | [5] 19.6% | [6] 1.65%

CC(=O)OCC(OC(C)=O)C(OC1OC(COC(C)=O)C(OC(C)=O)C(OC(C)=O)C1OC(C)=O)C(OC(C)=O)C(C=O)OC(C)=O (stereo unspecified)
inactive: [1] -0.2% | [2] 10.8% | [3] 9.75% | [4] -5.75% | [5] -3.8% | [6] -7.95%

O=C1NC(c2ccccc2)(c2ccccc2)C(=O)N1CCCCCCN1C(=O)NC(c2ccccc2)(c2ccccc2)C1=O
inactive: [1] 8.35% | [2] 3.45% | [3] 4% | [4] 0.25% | [5] -7.15% | [6] 18.2%

Reference: PubChem BioAssay (NCI)
